Molecules are shown by their SMILES. Several values for one entry are separate records, joined by “and”; a condition that tells them apart may be missing. Identical values can stand only once. Counter-ions that a name gives are not always drawn. ± gives the uncertainty stated by the source.
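Also: viable cell number estimated from Alamar Blue fluorescence read at 560/90, part of a single-dose primary screen of an FDA-approved drug library.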

For the test, the system named is U87. Nature of the test: cell viability relative to vehicle control; higher = less growth inhibition (less active). As to conditions: 10 µM; 72 h.
`CN1CCN(CCCN2c3ccccc3Sc3ccc(C(F)(F)F)cc32)CC1` [Trifluoperazine]: the cell viability turned out to be 103 ± 0.17%.

Take `COc1ccc2[nH]c([S+]([O-])Cc3ncc(C)c(OC)c3C)nc2c1` (stereo not drawn): the cell viability was 105% and 106%.

Regarding `CC(N/C(=N\C#N)Nc1ccncc1)C(C)(C)C` (stereo not drawn) [Pinacidil monohydrate], the cell viability was 105 ± 1.1%.

With `CC(=O)[C@]1(O)Cc2c(O)c3c(c(O)c2[C@@H](O[C@H]2C[C@H](N)[C@H](O)[C@H](C)O2)C1)C(=O)c1ccccc1C3=O` [Idarubicin HCL], the cell viability stood at 31.6 ± 2.3%.

As for `NNCCc1ccccc1`, the cell viability was 104.4 ± 0.9%.

Consider `CCCc1nc(C(C)(C)O)c(C(=O)OCc2oc(=O)oc2C)n1Cc1ccc(-c2ccccc2-c2nnn[nH]2)cc1`, for which the cell viability turned out to be 102 ± 1.9%.

With `CCCCCNC(=N)N/N=C/c1c[nH]c2ccc(OC)cc12`, the cell viability was determined as 108 ± 1.2%.

With `c1ccc(-c2ccc(C(c3ccccc3)n3ccnc3)cc2)cc1` (stereo not drawn), the cell viability turned out to be 101 ± 1.2%.

For `CN(C)CC[C@@H](c1ccc(Cl)cc1)c1ccccn1`, the cell viability was 104 ± 1.6%.

As for `CC(=O)O[C@]1(C(C)=O)CC[C@H]2[C@@H]3C=C(C)C4=CC(=O)CC[C@]4(C)[C@H]3CC[C@@]21C`, the cell viability is 101 ± 1.2%.

For `CC(C)(C)NCC(O)c1ccc(O)c(CO)c1` (stereo not drawn), the cell viability amounted to 98.8 ± 8.3%.

For `CN1C(=O)CC[C@H]1c1cccnc1` [(-)-Cotinine], the cell viability was found to be 94.6 ± 10%.

Consider `C[C@]12CC[C@@H]3c4ccc(O)cc4CC[C@H]3[C@@H]1CC[C@@H]2O`, for which the cell viability is 97.2 ± 2.4%.

On to `COCc1c(C(C)C)nc(C(C)C)c(/C=C/[C@@H](O)C[C@@H](O)CC(=O)O)c1-c1ccc(F)cc1`, for which the cell viability amounted to 14.2 ± 3%.

As for `C=C1/C(=C\C=C2/CCC[C@]3(C)[C@@H]([C@H](C)/C=C/[C@@H](O)C4CC4)CC[C@@H]23)C[C@@H](O)C[C@@H]1O`, the cell viability worked out at 100 ± 1.4%.

For `CNCC[C@H](Oc1cccc2ccccc12)c1cccs1` [Duloxetine], the cell viability is 104 ± 1.9%.

`COc1ccc2cc([C@H](C)C(=O)O)ccc2c1`: the cell viability was 106 ± 1.4%.

In the case of `Clc1ccc(CO/N=C(\Cn2ccnc2)c2ccc(Cl)cc2Cl)c(Cl)c1`, the cell viability stood at 103 ± 3.9%.

`CN(C/C=C/C#CC(C)(C)C)Cc1cccc2ccccc12`: the cell viability came to 103 ± 1.4%.

Consider `C[C@H]1O[C@H](O[C@H]2[C@H](O)[C@@H](O)[C@@H](O[C@H]3[C@H](O)[C@@H](O)C(O)O[C@@H]3CO)O[C@@H]2CO)[C@H](O)[C@@H](O)[C@@H]1N[C@H]1C=C(CO)[C@@H](O)[C@H](O)[C@H]1O` (stereo partly drawn), for which the cell viability came to 102.6 ± 0.92%.

Turning to `CC(C)NCC(O)COc1ccc(CCOCC2CC2)cc1` (stereo not drawn) [Betaxolol], the cell viability is 100.4 ± 0.2%.

Take `O=C(O)c1cc(/N=N/c2ccc(S(=O)(=O)Nc3ccccn3)cc2)ccc1O`: the cell viability is 102 ± 1.6%.

`Cc1onc(-c2ccccc2)c1-c1ccc(S(N)(=O)=O)cc1`: the cell viability was 106.8 ± 0.6%.

The term cell viability denotes a read-out of living cells in per cent, often relative to untreated cells.
